The supplement of paper PMC10515830
Where a name gives a salt, the structure may show the parent alone.

Columns and labels:
Conditions in all cases: 10 µM; exposure time 6 h
[1] = tested on: Danio rerio larvae (5 dpf); experiment: difference in excitability vs DMSO (percentage points); higher = more excitable than DMSO
Procedure, shortened: (§1)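 Wild-type 5 dpf zebrafish larvae in 96-well plates were given 100 µL egg water containing library compound at 10 µM final for 6 h. After 3 h of exposure, plates at 28.5 ℃ were photographed every 6 s during a 3-h programme of moving lines and 100 ms, 400Hz tones. Z-LaP Tracker (a DeepLabCut model) quantified each behaviour, averaged over 48 larvae per compound. Values are the compound mean minus the DMSO-vehicle control, in percentage points.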

[2] = tested on: Danio rerio larvae (5 dpf); experiment: difference in startle response vs DMSO (percentage points); higher = stronger startle than DMSO
Procedure, shortened: as §1

[3] = tested on: Danio rerio larvae (5 dpf); experiment: difference in activity during first hour vs DMSO (percentage points); higher = more activity than DMSO
Procedure, shortened: as §1

[4] = tested on: Danio rerio larvae (5 dpf); experiment: difference in habituation to acoustic stimuli vs DMSO (percentage points); higher = more habituation than DMSO
Procedure, shortened: as §1

[5] = tested on: Danio rerio larvae (5 dpf); experiment: difference in combined optomotor response to red, green and blue moving lines vs DMSO (percentage points); higher = stronger optomotor response than DMSO
Procedure, shortened: as §1

Compound | difference in excitability [1] | difference in startle response [2] | difference in activity during first hour [3] | difference in habituation to acoustic stimuli [4] | difference [5]
CNC(=O)c1ccc(N2C(=S)N(c3ccc(C#N)c(C(F)(F)F)c3)C(=O)C2(C)C)cc1F | 13.3 | 4.28 | -11 | -1.47 | -0.198
CC(C)n1c(/C=C/C(O)CC(O)CC(=O)O)c(-c2ccc(F)cc2)c2ccccc21 (stereo not given) [Fluvastatin (sodium salt hydrate)] | 11.5 | -2.51 | 4.55 | -1.22 | 3.05
c1cc(CN2CCCNCCNCCCNCC2)ccc1CN1CCCNCCNCCCNCC1 [Plerixafor (hydrochloride hydrate)] | 11.6 | -7.66 | -16 | -5.73 | -15.1
Nc1ccn([C@@H]2O[C@H](CO)[C@@H](O)[C@@H]2O)c(=O)n1 [Cytarabine] | 1.17 | -0.992 | -3.96 | -4.77 | 3.66
Cn1nnc(-c2ccc(-c3ccc(N4C[C@H](COP(=O)(O)O)OC4=O)cc3F)cn2)n1 [Tedizolid Phosphate] | -1.24 | 8.42 | 3.68 | 2.23 | 0.136
CCCCNc1cc(C(=O)O)cc(S(N)(=O)=O)c1Oc1ccccc1 [Bumetanide] | 5.57 | -2.75 | 5.52 | -3.24 | 3.54
CN(C/C=C/C#CC(C)(C)C)Cc1cccc2ccccc12 [Terbinafine (hydrochloride)] | 7.35 | 0.627 | 1.02 | -1.41 | -4.42
CCC(C)(C)C(=O)O[C@H]1C[C@@H](C)C=C2C=C[C@H](C)[C@H](CC[C@@H]3C[C@@H](O)CC(=O)O3)[C@H]21 [Simvastatin] | 6.26 | -2.42 | 9.76 | 1.77 | 2.53
Cc1[nH]c(=O)c(C#N)cc1-c1ccncc1 [Milrinone] | -4.22 | -1.03 | 2.14 | 0.444 | 8.34
CCC1(c2ccccc2)C(=O)NCNC1=O [Primidone] | 3.77 | 4.38 | 11.2 | -0.65 | 9.02
CCN(CC)CCOc1ccc(C(=C(Cl)c2ccccc2)c2ccccc2)cc1 [Clomiphene (citrate)] | -9.14 | 5.47 | -4.03 | -5.11 | -16.4
O=C(O)C(=O)O.[NH-][C@@H]1CCCC[C@H]1[NH-].[Pt+2] [Oxaliplatin] | -8.81 | 2.6 | -6.68 | 11.3 | 1.69
CC1=C(/C=C/C(C)=C/C=C/C(C)=C/C(=O)O)C(C)(C)CCC1 [all-trans Retinoic Acid] | 7.11 | -8.47 | -4.15 | -13.5 | 6.48
Clc1ccc(COC(Cn2ccnc2)c2ccc(Cl)cc2Cl)c(Cl)c1 (stereo not given) [Miconazole (nitrate)] | 9.53 | -10.9 | -23.5 | -11.4 | -18.4
COc1cccc(N2CCN(C3=Nc4c(F)cccc4[C@H](CC(=O)O)N3c3cc(C(F)(F)F)ccc3OC)CC2)c1 [Letermovir] | 9.24 | -3.2 | 13.2 | -5.75 | -3.3
CN1CCC[C@@H]1Cc1c[nH]c2ccc(CCS(=O)(=O)c3ccccc3)cc12 [Eletriptan] | 0.175 | -8.65 | 6.02 | -5.47 | -0.217
C[C@H](Cc1cc2c(c(C(N)=O)c1)N(CCCO)CC2)NCCOc1ccccc1OCC(F)(F)F [Silodosin] | 15.3 | 3.54 | 3.31 | -5.47 | 4.97
C=C1/C(=C\C=C2/CCC[C@]3(C)[C@@H]([C@H](C)/C=C/[C@H](C)C(C)C)CC[C@@H]23)C[C@@H](O)C[C@@H]1O [1-hydroxy Vitamin D2] | 1.72 | -1.97 | 2.97 | 0.874 | 6.19
COc1cc(NC(C)CCCN)c2ncccc2c1 (stereo not given) [Primaquine (phosphate)] | 23.1 | -5.2 | 2.45 | -4.94 | -0.724
CCOc1nc2cccc(C(=O)OC(C)OC(=O)OC3CCCCC3)c2n1Cc1ccc(-c2ccccc2-c2nn[nH]n2)cc1 (stereo not given) [Candesartan Cilexetil] | 12.4 | -6.23 | -2.86 | -2.83 | -2.76
CC(=O)N[C@@H](CS)C(=O)O [N-acetyl-L-Cysteine] | -2.2 | 3.63 | 14.1 | -5.17 | -0.176
N=C(N)NC(=O)c1nc(Cl)c(N)nc1N [Amiloride (hydrochloride) (hydrate)] | 10.2 | -1.2 | -3.37 | 2.2 | 2.45
Nc1ncn([C@H]2C[C@H](O)[C@@H](CO)O2)c(=O)n1 [Decitabine] | -2.79 | -4.56 | -0.853 | 0.137 | 4.38
CCN(CC)CCOC(=O)C1(C2CCCCC2)CCCCC1 [Dicyclomine (hydrochloride)] | 9.55 | -4.86 | -8.86 | -5.06 | -3.96

Compound | difference in excitability [1] | difference in startle response [2] | difference in activity during first hour [3] | difference in habituation to acoustic stimuli [4] | difference [5]
CC(C)(C)C(O)/C=C/c1ccc2c(c1)OCO2 (stereo not given) [Stiripentol] | -5.22 | 0.0472 | 3.85 | -4.89 | 7.37
NS(=O)(=O)c1cc(Cl)c(Cl)c(S(N)(=O)=O)c1 [Dichlorphenamide] | 1.47 | -2.89 | -2.19 | -4.78 | -8.01
CC(C)CN(C[C@@H](OP(=O)(O)O)[C@H](Cc1ccccc1)NC(=O)O[C@H]1CCOC1)S(=O)(=O)c1ccc(N)cc1 [Fosamprenavir (calcium salt)] | 0.179 | 4.76 | 22.4 | -2.19 | 5.16
CC[C@@H]([C@H](C)O)n1ncn(-c2ccc(N3CCN(c4ccc(OC[C@@H]5CO[C@@](Cn6cncn6)(c6ccc(F)cc6F)C5)cc4)CC3)cc2)c1=O [Posaconazole] | 9.26 | -3.5 | 4.34 | -1.56 | 5.63
C=C1[C@H](CO)[C@@H](O)C[C@@H]1n1cnc2c(=O)[nH]c(N)nc21 [Entecavir (hydrate)] | -1.86 | 2.04 | -1.96 | 5.32 | 0.96
COc1ccc(Cl)cc1C(=O)NCCc1ccc(S(=O)(=O)NC(=O)NC2CCCCC2)cc1 [Glyburide (potassium salt)] | 9.95 | 5.16 | 10.9 | -3.8 | 7.83
CN(C)CCc1c[nH]c2ccc(C[C@H]3COC(=O)N3)cc12 [Zolmitriptan] | -7.59 | 9.39 | -0.487 | 4.76 | 10.3
CO[C@H]1C[C@@H]2CC[C@@H](C)[C@@](O)(O2)C(=O)C(=O)N2CCCC[C@H]2C(=O)O[C@H]([C@H](C)C[C@@H]2CC[C@@H](O)[C@H](OC)C2)CC(=O)[C@H](C)/C=C(\C)[C@@H](O)[C@@H](OC)C(=O)[C@H](C)C[C@H](C)/C=C/C=C/C=C/1C [Rapamycin] | 5.81 | -2.33 | 0.761 | -0.387 | 3.4
COc1ccc([C@@H]2Sc3ccccc3N(CCN(C)C)C(=O)[C@@H]2OC(C)=O)cc1 [Diltiazem (hydrochloride)] | 8.73 | -1.93 | 11.2 | -8.44 | 1.27
Fc1ccc([C@@H]2CCNC[C@H]2COc2ccc3c(c2)OCO3)cc1 [Paroxetine (hydrochloride)] | 11 | -3.61 | -22.3 | -3.35 | -11.4
C#CCC(Cc1cnc2nc(N)nc(N)c2n1)c1ccc(C(=O)N[C@@H](CCC(=O)O)C(=O)O)cc1 (stereo not given in full) [Pralatrexate] | 7.8 | 7.47 | 0.4 | 4.28 | 4.2
COc1ccccc1OCC(O)CN1CCN(CC(=O)Nc2c(C)cccc2C)CC1 (stereo not given) [Ranolazine (hydrochloride)] | 14.6 | -5.16 | 4.7 | 3.56 | 2.81
CN(C)CCOC(c1ccc(Cl)cc1)c1ccccn1 (stereo not given) [Carbinoxamine (maleate)] | 8.33 | 3.19 | -11.6 | 5.36 | -7.17
CCCCCCCC(=O)N[C@H](CN1CCCC1)[C@H](O)c1ccc2c(c1)OCCO2 [Eliglustat (hemitartrate)] | 10.1 | -3.5 | 7.49 | 7.96 | 7.51
CCCSc1ccc2[nH]c(NC(=O)OC)nc2c1 [Albendazole] | 17.3 | 4.02 | 4.4 | 0.0113 | 3
CC1(C)O[C@@H]2C[C@H]3[C@@H]4CCC5=CC(=O)C=C[C@]5(C)[C@@]4(F)[C@@H](O)C[C@]3(C)[C@]2(C(=O)CO)O1 [Triamcinolone acetonide] | -3.81 | -2.41 | 12.6 | 3.46 | 7.94
O=C1CN2Cc3c(ccc(Cl)c3Cl)N=C2N1 [Anagrelide (hydrochloride)] | 11.5 | -3.44 | -9.48 | 7.77 | 3.07
Nc1ccc(S(N)(=O)=O)cc1 [Sulfanilamide] | 11.8 | -3.25 | 6.97 | -1.65 | 3.13
COc1ccc(C(=O)CC(=O)c2ccc(C(C)(C)C)cc2)cc1 [Avobenzone] | 3.84 | -2.54 | -6.34 | 4.35 | -2.39
CO[C@@]1(NC(=O)Cc2cccs2)C(=O)N2C(C(=O)O)=C(COC(N)=O)CS[C@@H]21 [Cefoxitin (sodium salt)] | 2.72 | 3.22 | 3 | 1.06 | 10.4
CC(C)(C)NC(=O)[C@@H]1CN(Cc2cccnc2)CCN1C[C@@H](O)C[C@@H](Cc1ccccc1)C(=O)N[C@H]1c2ccccc2C[C@H]1O [Indinavir (sulfate)] | -11.9 | -2.27 | 1.38 | 11.2 | -0.405
Cc1ccc(NC(=O)c2ccc(CN3CCN(C)CC3)cc2)cc1Nc1nccc(-c2cccnc2)n1 [Imatinib (mesylate)] | 13.1 | 1.01 | -9.06 | 5.17 | -1.23
CC[C@]1(O)C[C@H]2CN(CCc3c([nH]c4ccccc34)[C@@](C(=O)OC)(c3cc4c(cc3OC)N(C=O)[C@H]3[C@@](O)(C(=O)OC)[C@H](OC(C)=O)[C@]5(CC)C=CCN6CC[C@]43[C@@H]65)C2)C1 [Vincristine (sulfate)] | 3.18 | 3.21 | -4.31 | -2.03 | 1.46
